From PubChem BioAssay (Tox21)
Results filed as inconclusive are left out. Values without a mark were called inactive. Calls of active or inactive are those of the source. Calls follow the shape of the dose curve; as a rule, active = well fitted activation curve with a large enough effect in the signal ratio in the repeat runs, with a control signal flat (not every such curve was filed as active); inconclusive = weak or mixed curves; inactive = flat fitted curve, though single readings scatter; the % refers to the signal ratio.

Experiment: qHTS assay for small molecule activators of the heat shock response signaling pathway (AID 743210)
Details: HeLa HSE-bla reporter, beta-lactamase ratio, 5 h; series mostly up to 62.6 µM; activation: at the top concentration
Source text: U.S. Tox21 Program National Center for Advancing Translational Sciences [NCATS] NIH Chemical Genomics Center [NCGC] U.S. Environmental Protection Agency [EPA] National Institutes of Environmental Health Sciences [NIEHS] National Toxicology Program [NTP] U.S. Food and Drug Administration [FDA] Tox21 Assay Overview: Various chemicals, environmental and physiological stress conditions may lead to the activation of heat shock response/ unfolded protein response (HSR/UPR). There are three heat shock transcription factors (HSFs) (HSF-1, -2, and -4) mediating transcriptional regulation of the human HSR. To identify the compounds that activate HSR signaling, HSE-bla HeLa cell line (Invitrogen, Carlsbad, CA, USA) containing a beta-lactamase reporter gene under the control of the heat shock response elements was used to screen the Tox21 10K compound library.
Tox21 Assay Protocol Summary: The CellSensor HSE-bla HeLa cells (Invitrogen, Carlsbad, CA, USA) were dispensed at 1500 cells/6uL/well into 1536-well black wall/clear bottom plates using a Multidrop combi (Thermo Fisher Scientific, Waltham, MA) dispenser. After the assay plates were incubated at 37 C and 5% CO2 overnight, 23 nL of compounds dissolved in DMSO, positive controls or DMSO only was transferred to the assay plate by a Pintool station (Kalypsys, San Diego, CA). The plates were incubated at 37 C for 5 h. After 1 uL of LiveBLAzerTM B/G FRET substrate was added using a Flying Reagent Dispenser (Beckman Coulter, Indianapolis, IN, USA), the plates were incubated at room temperature for 2.5 h, and fluorescence intensity was measured by an Envision plate reader (PerkinElmer, Shelton, CT).
% is scaled to controls: 0 for no effect and ±100 for the full control effect.

| Structure (SMILES) | outcome | activation |
| --- | --- | --- |
| CN(C)[C@@H]1C(=O)C(C(N)=O)=C(O)[C@@]2(O)C(=O)C3=C(O)c4c(O)cccc4[C@@](C)(O)[C@H]3C[C@@H]12 | inactive | – |
| Clc1ccccc1Cl | inactive | – |
| NCC(O)c1ccc(O)cc1 (stereo not given) | inactive | – |
| c1ccc2c(c1)oc1ccccc12 | inactive | – |
| CC(Br)C(=O)O (stereo not given) | inactive | – |
| O=c1ccc(=O)[nH][nH]1 | inactive | – |
| CCCCN(CC)C(=O)SCCC | inactive | – |
| O=[N+]([O-])c1ccc([As](=O)(O)O)cc1 | inactive | – |
| O=c1n(Cl)c(=O)n(Cl)c(=O)n1Cl | inactive | – |
| C1CN2CCN1CC2 | inactive | – |
| Clc1cccc(Cl)c1Cl | inactive | – |
| Nc1ccccc1C(=O)O | inactive | – |
| O=C1CCCN1 | inactive | – |
| CCOP(=S)(OCC)SCCSCC | inactive | – |
| CC(C)(Cl)Cl | inactive | – |
| CCCCN(CCCC)SN(C)C(=O)Oc1cccc2c1OC(C)(C)C2 | – | 2.42% [at 81.1 µM] |
| CCOP(=S)(OCC)Oc1cnc2ccccc2n1 | inactive | – |
| CN(C)CCO | – | -2.58% |
| CCCCCOC(=O)c1ccccc1C(=O)OCCCCC | inactive | – |
| CC1C=[C-]C=C1.[C-]#[O+].[C-]#[O+].[C-]#[O+].[Mn] | – | -0.775% |

| Structure (SMILES) | outcome | activation |
| --- | --- | --- |
| CCC12COCN1COC2 | inactive | – |
| CCN(CC)c1ccccc1 | inactive | – |
| CCCN(CCC)c1c([N+](=O)[O-])cc(C(F)(F)F)cc1[N+](=O)[O-] | inactive | – |
| O=NN1CCCC1 | inactive | – |
| [N-]=[N+]=[N-] | inactive | – |
| CCCN(CCC)N=O | inactive | – |
| CCC(C)(CC)c1cc(NC(=O)c2c(OC)cccc2OC)on1 | inactive | – |
| CCN(CC)CCO | inactive | – |
| Cc1[nH]c(=O)n(C(C)(C)C)c(=O)c1Cl | inactive | – |
| CCNc1nc(NC(C)C)nc(SC)n1 | inactive | – |
| COC(=O)c1ccccc1N | inactive | – |
| Cc1ccc(N)cc1N | inactive | – |
| Cc1cc(Cl)ccc1O | inactive | – |
| Cc1ccc([N+](=O)[O-])cc1C | inactive | – |
| C[C@]12CC[C@H]3[C@@H](CC[C@@]45O[C@@H]4C(O)=C(C#N)C[C@]35C)[C@@H]1CC[C@@H]2O | – | -0.0679% |
| CC(C)(C)C(O)(CCc1ccc(Cl)cc1)Cn1cncn1 (stereo not given) | inactive | – |
| CC(C)(C)OOC(C)(C)C | inactive | – |
| O=Cc1cccc(Oc2ccccc2)c1 | inactive | – |
| CN(C)N=O | inactive | – |
| CC(C)(C)OOC(=O)c1ccccc1 | inactive | – |
